Screening results from PubChem BioAssay.
The list is not random: actives were taken first. Their share in the collection is about 8%.
FMDV inh – blocks foot and mouth disease virus; FMDV antiviral cell-based qHTS; Potency, µM (doses to about 57.9 µM), for inactives: at the top dose activity change, negative = inhibition, usual class: inhibitors; actives 1.2% (n = 410,000); calls by dose curve; tested in HEK293T cells; further: read-out not given here; potency means the concentration at half of the fitted maximal effect; on the % scale 0 is the no-effect control and ±100 the full control effect; nearly all actives have a fitted effect of over 45% in size
Marburg entry inh – blocks Marburg virus binding to or entry into cells; actives 1.8% (n = 300,000); Marburg virus pseudotyped entry inhibition, cell reporter; Potency, µM (series often up to 37.8 µM), for the others: top-dose activity change, negative = inhibition, actives largely listed as inhibitors; calls by dose curve; tested in HEK293 cells; further: potency means the concentration at half of the fitted maximal effect; on the % scale 0 is the no-effect control and ±100 the full control effect
Lassa entry inh – blocks Lassa virus binding to or entry into cells. Lassa virus pseudotype entry inhibition, cell reporter. Potency, µM (titrated, usually from 37.9 µM), without a hit: at the highest dose activity change, negative = inhibition, most hits filed as inhibitors. actives 1.2% (n = 300,000). AID 540256; calls by dose curve; tested in HEK293 cells; further: potency means the concentration at half of the fitted maximal effect; on the % scale 0 is the no-effect control and ±100 the full control effect; nearly all actives have a fitted effect of over 50% in size
HCMV inh – human cytomegalovirus inhibition | actives 4.5% (n = 410,000) | HFF cells, HCMV-luciferase reporter, 72 h; stronger effect = lower value | activity change, negative = inhibition, % at 57.5 µM; in the data active means activity change below about -60%; inconclusive means no clear call, values can overlap the other calls; inactive means above about -39%; further: on the % scale 0 is the no-effect control and ±100 the full control effect
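Human foreskin fibroblasts infected with luciferase-reporter HCMV at MOI 1 PFU/cell, compounds at two doses. Luciferase measured 72 h post infection; normalized to buffer-only basal and Salinomycin (10uM) controls.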
HCV inhibitor – inhibitors of hepatitis C virus infection | Potency, µM (top dose mostly 41.8 µM), inactives show at the top dose activity change, negative = inhibition, hits mostly inhibitors | Huh7.5.1 HCVcc-Cre infection, luciferase reporter, 44 h | actives 3.4% (n = 340,000); active means well fitted inhibition curve with a large enough effect; inconclusive means small, poorly fitted or top-dose-only effect, or another doubt; inactive means no such curve, though single readings can be large or run the other way; further: potency means the concentration at half of the fitted maximal effect; on the % scale 0 is the no-effect control and ±100 the full control effect
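HCVcc-Cre virus at an moi near 0.5 was added right after compound to cells cultured 4 h from seeding (1,000 cells/well). Luciferase activity was determined 44 h later, 15 min after substrate addition at RT.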
SARS PLP yeast – blocks SARS-CoV papain-like protease in a yeast assay | S. cerevisiae expressing SARS-CoV PLpro, growth rescue | Potency, µM (titrated, usually from 32.9 µM), for inactives: top-dose activity, positive = growth rescue, most hits filed as activators | actives 0.19% (n = 330,000) | AID 485353; calls by dose curve; further: potency means the concentration at half of the fitted maximal effect; 0% is about no effect; nearly all actives have a fitted effect of over 55% in size
* = called active by the depositor; u = inconclusive; x = no result given; ! = a repeat was not active; [ ] = remark or other dose.

SMILES	FMDV inh	Marburg entry inh	Lassa entry inh	HCMV inh	HCV inhibitor	SARS PLP yeast
CCOC(=O)c1cc2c(=O)n3ccccc3nc2n(C(C)C)c1=NC(=O)c1c(-c2c(F)cccc2Cl)noc1C	-16%	u	u	-90*!	2µM*	12%
CCOc1ccccc1NC(=O)C1CCN(S(=O)(=O)c2ccc3[nH]c4c(c3c2)CCCCC4)CC1	-5%	x	-13%[46.1 µM]	u	x	x
Cc1ccc([N+](=O)[O-])c(OCCN2C(=O)NC(C)(C)C2=O)c1	-9%	-6%	2%	-38	-3%	0%
CCCC(=O)Nc1sc2c(c1C(=O)OC)C(C(=O)OC)CC2 (stereo unspecified)	-5%	u	-15%	27	u	-15%
Cc1cc(C(=O)COC(=O)c2ccncc2)c(C)n1Cc1ccco1	9%	-33%[46.1 µM]	u	-38	1%	2%
COc1ccc(S(=O)(=O)Oc2ccc(C(=S)N3CCOCC3)cc2OC)cc1	u	u	-21%	-16	u	2%
CC(C)(C)NC(=O)C(c1ccccn1)N(C(=O)C1CSC(=O)C1)c1ccccc1F (stereo unspecified)	-5%	x	x	3	4%	0%
Cc1ccc(NCc2cc3cc4c(cc3n(CC(=O)Nc3ccc(C)cc3)c2=O)OCCO4)cc1	50%	x	11%[46.1 µM]	78	x	x
CC12CCC(=O)C=C1CCC1C2C(O)CC2(C)C(c3csc(N)n3)CCC12 (stereo unspecified)	u	8.9µM*	-16%[46.1 µM]	-22	u	x
COCCNc1ccnc(-c2ccccc2C)n1	-3%	x	x	x	x	x
Cc1nnc(NC(=O)CSc2nnc(CC(=O)Nc3ccccc3Cl)n2C)s1	13%	21%[46.1 µM]	x	21	18%	-1%
CCOc1cccc2cc(-c3nc4ccc(C(=O)O)cc4[nH]3)c(=O)oc12	11µM*	x	21%[46.1 µM]	47	x	0%
CCn1c(=N)n(CC(O)COc2cccc(C)c2)c2ccccc21 (stereo unspecified)	u	u	0%	10	u	u
COc1cccc(CNc2nccn(-c3cc(C)cc(C)c3)c2=O)c1	-16%	x	-4%[46.1 µM]	4	x	x
O=C(Nc1ccc2[nH]ccc2c1)c1ccc(F)cc1	-56%	x	x	117	-10%	-3%
CCN1C(=O)/C(=C\c2nc3ccccc3c(=O)n2-c2ccccc2)c2ccccc21	14µM*	u	u	-99*	6%	7%
COc1ccc(Nc2nc(N)c([N+](=O)[O-])c(NC3CCCCC3)n2)cc1	u	u	u	u	11µM*	-3%
COc1ccc(N(C(=O)c2ccco2)C(C(=O)NC2CCCC2)c2cccs2)cc1 (stereo unspecified)	7%	u	u	-69*	-25%	0%
COc1ccc(Cl)cc1NC(=O)CCS(=O)(=O)c1cccc2nonc12	4%	24%[46.1 µM]	4%[46.1 µM]	-86*	x	x
CC(C)(C)N1C(=O)[C@@H]2[C@H]3[C@H](O)[C@H](O)CC(=NOCc4ccccc4)[C@H]3CC[C@H]2C1=O	x	-9%[14.2 µM]	x	x	x	x
O=C(Nc1cccc(NC(=O)c2cc([N+](=O)[O-])ccc2Cl)n1)c1cc([N+](=O)[O-])ccc1Cl	13µM*	x	x	x	1.1µM*	x
CCCCn1c(=N)n(CC(O)COc2ccc(C)cc2)c2ccccc21 (stereo unspecified)	u	u	u	-34	11µM*	2%
Cc1cc(=O)[nH]c2nnc(SCc3ccc(F)cc3)n12	2%	x	7%[46.1 µM]	14	x	x
CCCCN1C(=O)/C(=C/C=C2\N(C)c3ccccc3C2(C)C)SC1=S	x	-1%	x	x	x	-6%
NC(=S)N/N=C/c1cccc(/C=N/NC(N)=S)c1	12%	2%	21%	0	-14%	0%
SMILES	FMDV inh	Marburg entry inh	Lassa entry inh	HCMV inh	HCV inhibitor	SARS PLP yeast
Cc1ccc(C)c(C(=O)OCC(=O)NC(=O)NCc2ccccc2)c1	u	x	x	71	x	x
O=C(NC1CCCCCC1)C1CCN(c2nc3ccccc3o2)CC1	u	2%	x	-74*	-8%	-9%
CCCn1c(SCC(=O)C(C)(C)C)nc2ccccc21	5%	-24%[46.1 µM]	0%[46.1 µM]	-67*	1%	0%
Cc1ccc(Nc2nc3nonc3nc2Nc2cccc(C(F)(F)F)c2)cc1Cl	u	u	u	-100*	x	x
c1ccc(-c2cnnc(-c3ccccn3)n2)cc1	50%	x	x	-3	11%	x
Cc1ccc(S(=O)(=O)NCCC(=O)Nc2ccc(C)cc2C(=O)c2ccccc2)cc1	-14%	u	-8%	-7	-2%	21%
COc1cccc(CNC(=O)C(NS(=O)(=O)c2cccs2)C(C)C)c1 (stereo unspecified)	-18%	-13%[46.1 µM]	2%[46.1 µM]	u	x	x
O=C(Cn1c(=O)nc(-c2ccccc2)c2cc(Cl)ccc21)NCc1ccccc1	14µM*	x	-9%[46.1 µM]	u	x	x
Cc1ccc(Cl)cc1NC1=C/C(=N\S(=O)(=O)c2cccs2)c2ccccc2C1=O	14µM*	u	6.5µM*	-99*	10µM*	-22%
CC1(C(=O)N2CCN(c3ccc([N+](=O)[O-])cc3)CC2)CC1(Cl)Cl (stereo unspecified)	20µM*	x	x	u	11µM*	2%
CCc1ccccc1NC(=O)CCc1nc(-c2cccs2)no1	20%	-1%	7%	1	-1%	-3%
CCC(=NCc1ccco1)c1c(O)n(-c2ccc(OC)cc2)c(=O)[nH]c1=O	-8%	11%[46.1 µM]	1.6µM*	15	3%	-2%
COc1ccc(NC(=O)CC2NCCNC2=O)c(OC)c1 (stereo unspecified)	-5%	2%[46.1 µM]	u	2	x	x
O=C(c1ccccc1)c1ccc(Cn2cc(CCCO)nn2)cc1	-15%	x	x	u	10µM*	13%
COc1ccc(CCNC(=O)CN(c2ccc(C)cc2)S(=O)(=O)c2ccc(OC)cc2)cc1	-19%	1%[46.1 µM]	-9%[46.1 µM]	-8	x	x
Brc1ccc(-c2csc(N3CCCCC3)n2)cc1	x	x	x	x	x	-12%
COc1ccc(S(=O)(=O)N2CCOCC2)cc1C(=O)Nc1ccc(N2CCCCCC2)cc1	-13%	x	x	u	14µM*	x
COCCCn1c(SCC(=O)NC2CCCC2)nnc1-c1ccncc1	-2%	5%[46.1 µM]	x	-13	-7%	-2%
Cc1nc2ccccc2n1CC(=O)NCc1ccccc1	u	u	-36%[14.3 µM]	-79*	-18%	2%
COc1ccc(NS(=O)(=O)c2ccc(C)c(C(=O)N(C)CCc3ccc(OC)c(OC)c3)c2)cc1	-23%	-10%	u	-17	u	-10%
Cc1ccc(NS(=O)(=O)c2ccc(N3C(=O)CCC3=O)cc2)cc1	9%	1%	1%	-84*	22%	5%
CCOC(=O)[C@]12Cc3cc(C)ccc3[C@H]1N(C(C)C)C(=O)c1ccccc12	10µM*	x	x	-98*	x	x
